AmpC inh detg: blocks E. coli AmpC beta-lactamase in detergent assay; P00811; AmpC hydrolysis of nitrocefin, absorbance 480 nm, 0.01% Triton; Potency, µM (highest dose often 114 µM), inactives show at the highest dose activity change, negative = inhibition, actives largely listed as inhibitors; actives 0.041% (n = 370,000); AID 485294;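 also: 0% = no-compound wells and -100% = no-enzyme wells; nearly all actives have a fitted effect of over 25% in size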
Target sequence (P00811 whole entry, looked up): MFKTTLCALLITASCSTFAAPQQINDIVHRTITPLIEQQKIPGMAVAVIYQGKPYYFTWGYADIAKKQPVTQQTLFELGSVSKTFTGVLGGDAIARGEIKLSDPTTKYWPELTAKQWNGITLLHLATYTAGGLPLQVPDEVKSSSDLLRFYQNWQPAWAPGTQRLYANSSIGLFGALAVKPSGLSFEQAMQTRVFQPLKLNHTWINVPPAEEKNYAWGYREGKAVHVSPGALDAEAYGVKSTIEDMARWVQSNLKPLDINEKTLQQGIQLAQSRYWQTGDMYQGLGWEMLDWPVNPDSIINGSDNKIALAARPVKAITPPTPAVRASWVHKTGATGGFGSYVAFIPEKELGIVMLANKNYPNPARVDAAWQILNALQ
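AmpC (5.3 nM in the dispensed reagent) in 20 mM phosphate pH 7.0 with 0.01% (detergent screen) or 0.0001% Triton X-100 was preincubated with compounds for 15 min at room temperature. Nitrocefin was then added from an 800 uM solution, and hydrolysis was followed at 480 nm.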
AmpC inh no detg: blocks E. coli AmpC beta-lactamase in detergent-free assay; P00811; AmpC nitrocefin hydrolysis, absorbance 480 nm, 0.0001% Triton; Potency, µM (top dose mostly 57.1 µM), without a hit: at the highest dose activity change, negative = inhibition, actives largely listed as inhibitors; actives 0.52% (n = 330,000); AID 485341;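 also: plate controls were no compound for no effect and no enzyme for full effect; nearly all actives have a fitted effect of over 20% in size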
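20 mM phosphate pH 7.0 + 0.01% (detergent screen) or 0.0001% Triton X-100; 5.3 nM AmpC reagent; cpd preinc 15 min RT; nitrocefin (800 uM stock) to start; A480 q20 s × 4 min; Activity was normalised to no-enzyme and no-compound control wells.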
Sm TGR inh: blocks Schistosoma mansoni thioredoxin glutathione reductase | purified TGR, DTNB reduction, TNB absorbance 405 nm | Potency, µM (top dose mostly 114 µM), for the others: at the highest dose activity change, negative = inhibition, usual class: inhibitors | actives 3% (n = 360,000) | AID 485364; also: nearly all actives have a fitted effect of over 60% in size
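TGR 20 nM + NADPH 100 uM (dispensed conc.), cpd preinc 15 min RT; start with NADPH (500 uM addition) then DTNB (15 mM addition). Kinetic TNB absorbance, 405 nm filter. Four-parameter Hill fit across titration.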
An asterisk follows results filed as active; ? = inconclusive; / = no result shown; [ ] = remark or other dose. A selection: hits, their analogues and other compounds. The true share with any hit is near 3.3%. Calls follow the shape of the dose curve; as a rule, active = well fitted curve in the direction sought with a large enough effect; inconclusive = small, poorly fitted or top-dose-only effect, or another doubt; inactive = no such curve, though single readings can be large; an effect the other way counts as inactive or inconclusive. Unless noted, % is scaled to controls: 0 for no effect and ±100 for the full control effect; potency is read from the fitted curve at half-maximal effect.

SMILES	AmpC inh detg	AmpC inh no detg	Sm TGR inh
O=C(Cn1c(=O)n(Cc2ccco2)c(=O)c2c3c(sc21)CCCCC3)Nc1ccccc1	1%	-54%	10µM*
COc1ccc(N(C(=O)c2cnccn2)C(C(=O)NCc2ccccc2)c2ccc(O)cc2)cc1 (configuration not stated)	8%	-15%	28µM*
COC(=O)c1ccc(C2NC(=O)CCC2[N+](=O)[O-])cc1 (configuration not stated)	0%	-16%	1%
COC(=O)COc1ccc(S(=O)(=O)N2CCN(c3ccccc3)CC2)cc1	-1%	32%	/
CC1(OC(=O)CCc2ccccc2)C(=O)C=C2C=C3CCCN3C=C2C1=O (configuration not stated)	-2%	39%	35µM*
Cc1ccc(-c2noc(C3CCCN(C(=O)c4ccc(Cl)cc4)C3)n2)o1 (configuration not stated)	5%	67%	12%
COc1cc(CNC(=O)c2ccc3c(c2)c(C)c(C)n3Cc2cccc(C)c2)cc(OC)c1OC	2%	/	-8%
Cc1cc(Br)ccc1NC(=O)CNC(=O)Cn1ncc(Cl)c(Cl)c1=O	4%	-21%	1.4µM*
Clc1ccc(-c2nnc(-c3ccc(Br)cc3)c(N3CCSCC3)n2)cc1	4%	-23%	9%
CC1CCc2c(nc3nc[nH]n3c2=O)C1 (configuration not stated)	0%	-8%	3%
CC1Oc2cc3c(-c4c(O)cc(O)c5c(O)c6c(cc45)OC(C)C(C)C6=O)c(O)cc(O)c3c(O)c2C(=O)C1C (configuration not stated)	?	22µM*	32µM*
COc1cccc(-c2ccnc3c(-c4ccccc4)c(C)nn23)c1	1%	/	6%
Cc1nn(-c2ccc3nnc(C)n3n2)c(C)c1CCC(=O)Nc1ccc(OC(F)(F)F)cc1	2%	/	2%
Cc1ccc(NC(=O)CSCC(=O)N2CCN(C(=O)c3ccco3)CC2)cc1	-16%	-16%	-9%
Cc1ccc(Cn2c(CNS(=O)(=O)c3cccc([N+](=O)[O-])c3)nc3cccnc32)cc1	1%	/	-2%
COC(=O)c1ccc(NC(=O)CCn2cccn2)cc1	3%	/	-2%
Oc1ccc(NCc2ccccc2OCc2ccccc2)cc1	20%	-29%	14µM*
O=C1NC(=O)/C(=C\c2ccc(Br)o2)S1	2%	-25%	14µM*
Cc1ccc(O)c(C(=O)CC(=O)c2cccc(F)c2)c1	-5%	20µM*	5%
CC(=O)N1CCCC1c1nc2ccccc2n1Cc1cc(C)ccc1C (configuration not stated)	4%	/	-13%
NS(=O)(=O)c1ccc(NS(=O)(=O)c2ccc(NC(=S)Nc3ccccc3)cc2)cc1	?	-13%	?
Cc1cccc(N2CCN(C(=O)c3cnn(-c4ccccc4)c3C3CCN(C(=O)OC(C)(C)C)CC3)CC2)c1C	1%	/	7%
Cc1[nH]n(-c2ccccc2)c(=O)c1C(c1ccccc1C(=O)O)c1c(C)[nH]n(-c2ccccc2)c1=O	4%	-32%	-1%
COc1ccc(OC)c(CCNC(=O)Cn2ncc3c([nH]c4ccccc43)c2=O)c1	19%	/	1%
CN1CCC(N(C)CC(O)c2ccccc2)CC1 (configuration not stated)	-6%	-12%[11.4 µM]	13µM*
SMILES	AmpC inh detg	AmpC inh no detg	Sm TGR inh
CCOC(=O)N1CCc2c(sc3c2c(=O)n(Cc2ccccc2)c(=O)n3Cc2cc(C)ccc2C)C1	13%	/	1%
Cc1ccc(CNC(=O)C2CCN(S(=O)(=O)c3c(C)noc3/C=C/c3ccco3)CC2)cc1	-7%	-21%	40µM*
CN(C)/C=C1/C(=O)NC(=O)N(CCNc2ncc(C(F)(F)F)cc2Cl)C1=O	1%	-22%	11µM*
O=C(CCNS(=O)(=O)c1ccc(Cl)cc1)NCc1cccs1	-2%	-10%	-2%
Cc1ccc(C)c(N(C)C(=O)C2CCN(S(=O)(=O)c3cccc4nsnc34)CC2)c1	1%	/	-3%
Cc1[nH]n(-c2ccccc2)c(=O)c1C(C[N+](=O)[O-])c1ccc(Cl)cc1 (configuration not stated)	0%	-30%	1.6µM*
CCOc1ccc(NC(=O)CN2C(=O)C(c3ccccc3)=NC23CCC(C)CC3)cc1 (configuration not stated)	3%	/	10%
Cc1ccc(CN(C)C(=O)c2cccc(S(=O)(=O)N3CCN(Cc4ccccc4)CC3)c2)o1	-2%	182%	?
Cc1cccc(N2C(=O)C(Cl)=C(N3CCOCC3)C2=O)c1	8%	2%	40µM*
CC(=O)c1c(C)[nH]c(-c2ccccc2)nc1=S	11%	-18%	12%
CCCCOc1ccccc1C1NC(=O)NC(C)=C1C(=O)OCc1ccco1 (configuration not stated)	1%	-35%	45µM*
Cc1nc(SCC(=O)OC(C)(C)C)c2c3c(sc2n1)CCCC3	16%	/	1%
CC(C)(C)c1cc(CN2CCCCC2)cc(C(C)(C)C)c1O	1%	-11%	45µM*
CC(=O)c1ccc(-c2nc3ccccc3n2C)o1	?	-18%	40µM*
O=C(Nc1ccc2[nH]c(=O)[nH]c2c1)c1ccc([N+](=O)[O-])o1	5%	-18%	40µM*
O=C(Nc1ccccc1N1CCOCC1)C1Cc2ccccc2CN1C(=O)c1ccco1 (configuration not stated)	1%	40%	?
Cc1nc(N2CCN(C(=O)c3ccco3)CC2)c2c3c(sc2n1)CC(C)CC3 (configuration not stated)	1%	142%	0%
Cc1ccc(CCNC(=O)CCCn2c(=O)c3ccccc3n(CC(=O)Nc3cc(Cl)ccc3C)c2=O)cc1	15%	/	1%
N#Cc1c(-c2cccnc2)cc(-c2ccccc2)nc1N	-4%	-23%	6%
COc1ccc(CCNC(=O)c2ccc(Cn3c(=O)[nH]c4cc(OC)c(OC)cc4c3=O)cc2)cc1OC	6%	/	11%
CCC(=O)Nc1ccc(C(=O)Cn2ncc(Cl)c(Cl)c2=O)cc1	-8%	-5%	2.8µM*
COc1cc(/C=C(\C#N)c2nc3ccccc3[nH]2)cc(Cl)c1OCc1ccccc1Cl	-1%	/	3%
CC1(CCl)CN1S(=O)(=O)c1ccccc1 (configuration not stated)	4%	-2%	40µM*
O=C(Nc1ccc(OC(F)(F)F)cc1)C1CCN(S(=O)(=O)c2ccc3[nH]c(=O)ccc3c2)CC1	-7%	/	-3%
O=C(CSc1oc(-c2cccs2)nc1S(=O)(=O)c1ccccc1)NC1CCCCC1	?	-45%	11%
SMILES	AmpC inh detg	AmpC inh no detg	Sm TGR inh
COc1cccc(-c2nc(CS(=O)(=O)CC(=O)N3CCN(c4ccccn4)CC3)c(C)o2)c1	?	146%	50µM*
CCC(=O)OCCNc1cc(Sc2nc3ccccc3[nH]2)c2nonc2c1[N+](=O)[O-]	?	-49%	0.56µM*
CC/C(=N\NC(=O)CSCc1ccccc1Cl)c1ccc2c(c1)OCCO2	?	-11%	7%
Cc1nnc(CN(C)C(=O)CC2C(=O)NCCN2Cc2ccccc2C)o1 (configuration not stated)	?	-8%	28µM*
COc1ccc(Cl)cc1NC(=O)NCc1cccnc1	5%	21%	5%
CC1(OC(=O)c2cccs2)C(=O)C=C2C=C3CCCN3C=C2C1=O (configuration not stated)	2%	33%	35µM*
Oc1c(C(Nc2cccc(C(F)(F)F)c2)c2ccncc2)ccc2cccnc12 (configuration not stated)	8%	-38%	35µM*
CCCN(C(=O)C(C)Oc1cccc(Cl)c1)c1c(N)n(Cc2ccccc2)c(=O)[nH]c1=O (configuration not stated)	-10%	-13%	2%
CC(=O)c1cccc(S(=O)(=O)NCC(C)(C)N2CCOCC2)c1	0%	-9%	40µM*
O=C(CCOc1ccccc1)Nc1ccccc1[N+](=O)[O-]	-7%	-21%	?
COc1ccc(C(=O)Nc2ccc3nc(SCC(=O)N(C)c4ccccc4)sc3c2)cc1	15%	/	16%
Cc1c(Cl)cccc1NC(=O)Nc1nnc(N(C)Cc2ccccc2)s1	1%	/	7%
CCCS(=O)(=O)c1c(S(=O)(=O)CCC)c2c(C)cccn2c1C(N)=O	-2%	-19%	-27%
Cc1c(NC=C(C#N)C#N)c(=O)n(-c2ccccc2)n1C	2%	-18%	0%

Screening results deposited in PubChem by National Center for Advancing Translational Sciences (NCATS).
